molecular target: IL-12 (human, p35/p40 heterodimer) (Homo sapiens, UniProt P29459;P29460 SEQ:57-253,SEQ:23-328); assay: competition; fold specificity for IL-23 over IL-12; 250 nM IL-12, saturation re-analysis of competition data; settings: G4; XNA; deoxy A and G, 2'-OMe C and U
Protocol: Several of the minimized constructs from the dRmY Selection 2 were also assayed in a competition format in which cold aptamer was titrated and competed away trace ³²P ATP labeled aptamer In the competition assay, the [IL-23] was held constant, the [trace labeled aptamer] was held constant, and the [unlabeled aptamer] was varied. The KD was calculated by fitting the following equation to the data: Fraction aptamer bound=amplitude*([aptamer]/(KD+[aptamer]))+background binding.
The competitive binding data was re-analyzed in a saturation binding experiment where the concentration of ligand (aptamer) was varied and the concentration of receptor ([…]) was held constant and the [bound aptamer] was plotted versus the [total input aptamer].

Chain of IL-12 (human, p35/p40 heterodimer) (P29459 23-219, chain 1 of 2): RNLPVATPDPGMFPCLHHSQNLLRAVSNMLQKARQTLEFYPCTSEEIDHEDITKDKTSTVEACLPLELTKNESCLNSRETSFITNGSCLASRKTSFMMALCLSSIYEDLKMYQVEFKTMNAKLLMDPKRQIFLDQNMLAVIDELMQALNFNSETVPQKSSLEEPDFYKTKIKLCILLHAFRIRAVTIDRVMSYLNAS
Chain of IL-12 (human, p35/p40 heterodimer) (P29460 23-328, chain 2 of 2): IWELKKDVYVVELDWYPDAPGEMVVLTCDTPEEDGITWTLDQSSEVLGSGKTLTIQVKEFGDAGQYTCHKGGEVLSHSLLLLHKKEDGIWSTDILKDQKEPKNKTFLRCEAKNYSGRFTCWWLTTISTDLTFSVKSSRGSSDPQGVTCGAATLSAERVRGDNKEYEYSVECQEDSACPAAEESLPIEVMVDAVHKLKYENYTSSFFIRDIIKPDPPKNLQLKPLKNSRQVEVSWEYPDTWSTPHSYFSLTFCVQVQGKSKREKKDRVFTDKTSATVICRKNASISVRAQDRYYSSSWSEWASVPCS

Q: With ACAGGCAAGUAAUUGGGGAGUGCGGGCGGGGUGU as the sequence, how does the binding signal read?
A: The binding signal was 33 fold.

Source: patent US20060193821, “Aptamers to the human IL-12 cytokine family and their use as autoimmune disease therapeutics” (published 2006)
